Screening data: PubChem, National Center for Advancing Translational Sciences (NCATS)
The list is not random: actives were taken first. Their share in the collection is about 12%.
Sfp inh: Sfp phosphopantetheinyl transferase inhibition; Potency, µM, for inactives: largest response in the series, negative = inhibition, usual class: inhibitors; Biochemical Sfp PPTase activity, qHTS; Q9F4F7; 3.5% of 310,000 active;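 also: the enzyme is Sfp with the accession as filed and its product quenches rhodamine fluorescence; potency is read from the fitted curve at half-maximal effect; 0% = enzyme reaction without inhibitor and -100% = no enzyme wells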
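Sfp 15 nM + cpd, 15 min RT; start w/ rhodamine-CoA 5 uM, BHQ-2-YbbR 12.5 uM (final); 50 mM Hepes pH 7.6, 10 mM MgCl2, 0.01% NP-40, 0.01% BSA; read 525/598 nm at 0 and 30 min.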
JMJD2A Tudor: blocks the human JMJD2A Tudor domain | O75164 | AlphaScreen JMJD2A-Tudor / H3K4me3 peptide binding | Potency, µM (highest dose often 114 µM), inactives show at the highest dose activity change, negative = inhibition, usual class: inhibitors | 4.4% of 390,000 active | AID 504339; also: potency is read from the fitted curve at half-maximal effect; % is scaled to controls: 0 for no effect and ±100 for the full control effect; nearly all actives have a fitted effect of over 50% in size
HP1b binding inh: blocks HP1-beta chromodomain binding to methylated histone tails; P83916; AlphaScreen HP1-beta / biotin-H3K9me3 peptide binding; Potency, µM (top dose mostly 114 µM), for inactives: at the top dose activity change, negative = inhibition, actives largely listed as inhibitors; 0.56% of 390,000 active; AID 540317; also: potency is read from the fitted curve at half-maximal effect; nearly all actives have a fitted effect of over 70% in size
Target sequence (P83916 whole entry, looked up): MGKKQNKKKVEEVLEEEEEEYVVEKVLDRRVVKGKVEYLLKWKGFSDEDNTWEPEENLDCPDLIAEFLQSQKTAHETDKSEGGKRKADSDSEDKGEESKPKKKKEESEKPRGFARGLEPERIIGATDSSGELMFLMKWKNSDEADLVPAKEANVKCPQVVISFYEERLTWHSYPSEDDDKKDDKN
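AlphaScreen: HP1-beta (50 nM) preformed 30 min with biotin-H3(1-18)K9me3 peptide (50 nM) in PBS pH 7.4, 0.01% Tween-20. Compound added for 30 min at RT, then streptavidin donor/nickel chelate acceptor beads (10 ug/mL) for 30 min.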
PLK1 PBD block: blocks phosphopeptide binding to human PLK1 polo-box domain; P53350; Plk1 PBD binding of FITC phosphopeptide, fluorescence polarization; Potency, µM, inactives show max response, negative = inhibition, usual class: inhibitors; 2.8% of 360,000 active; AID 720504; also: potency is read from the fitted curve at half-maximal effect; series mostly up to about 57 µM; % is scaled to controls: 0 for no effect and ±100 for the full control effect; nearly all actives have a fitted effect of over 65% in size
BAZ2B block: blocks human BAZ2B; Q9UIF8; AlphaScreen BAZ2B-H3K14Ac peptide displacement; Potency, µM (top dose mostly 114 µM), without a hit: at the top dose activity change, negative = inhibition, actives largely listed as inhibitors; 4.4% of 360,000 active; AID 504333; also: potency is read from the fitted curve at half-maximal effect; % is scaled to controls: 0 for no effect and ±100 for the full control effect; nearly all actives have a fitted effect of over 60% in size
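AlphaScreen displacement: compounds (up to 110uM) incubated 30 min at room temperature with a preformed 50 nM BAZ2B/50 nM biotinylated H3K14Ac peptide complex in PBS pH 7.4 with Tween-20. Donor and acceptor beads at 10 ug/mL final added, 20 min light-protected before reading.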
G9a block: blocks human histone lysine methyltransferase G9a. Potency, µM (doses to about 102 µM), for inactives: at the top dose activity, negative = inhibition, hits mostly inhibitors. 8.8% of 350,000 active. Q96KQ7. G9a H3K9 monomethylation, AlphaScreen, 2 h; also: potency is read from the fitted curve at half-maximal effect; % is scaled to controls: 0 for no effect and ±100 for the full control effect; nearly all actives have a fitted effect of over 75% in size
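Methyltransferase reactions run at room temperature for 2 h (20 nM enzyme, 500 nM biotin-H3K9 peptide, 20 uM SAM) after a 15 min compound preincubation; product detected by AlphaScreen beads and anti-H3K9me1 antibody.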
12-hLO 8HQ R1: confirmation of human 12-lipoxygenase inhibitors, 8HQ series round 1; shares compounds with BAZ2B block; purified 12-hLO, cuvette UV 234 nm product formation; Potency, µM, hits mostly inhibitors; 60% of 35 active; AID 2163;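 active = compounds that slowed 12-hLO product formation enough to yield a measured IC50 potency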
Target sequence (P18054 whole entry, looked up): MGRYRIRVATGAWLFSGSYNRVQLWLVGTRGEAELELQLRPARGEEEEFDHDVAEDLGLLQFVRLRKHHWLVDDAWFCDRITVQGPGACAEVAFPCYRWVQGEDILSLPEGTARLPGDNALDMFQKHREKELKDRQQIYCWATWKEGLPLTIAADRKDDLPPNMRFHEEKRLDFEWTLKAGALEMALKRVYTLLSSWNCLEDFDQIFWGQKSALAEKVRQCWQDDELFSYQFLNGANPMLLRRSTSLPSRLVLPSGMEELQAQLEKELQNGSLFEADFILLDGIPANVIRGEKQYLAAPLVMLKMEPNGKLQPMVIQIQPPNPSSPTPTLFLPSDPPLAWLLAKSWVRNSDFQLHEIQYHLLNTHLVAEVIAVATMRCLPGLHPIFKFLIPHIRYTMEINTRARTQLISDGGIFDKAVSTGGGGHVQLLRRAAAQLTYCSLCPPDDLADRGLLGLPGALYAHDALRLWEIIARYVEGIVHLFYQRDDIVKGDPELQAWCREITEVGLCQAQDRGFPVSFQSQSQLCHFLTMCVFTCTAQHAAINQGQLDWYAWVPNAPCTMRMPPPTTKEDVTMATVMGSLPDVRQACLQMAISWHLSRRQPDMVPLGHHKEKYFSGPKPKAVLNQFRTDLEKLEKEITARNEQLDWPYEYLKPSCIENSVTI
JMJD2E inh: JMJD2E demethylase inhibition by 8HQ compounds. shares compounds with BAZ2B block. 89% of 130 active. Potency, µM (titrated, usually from 57 µM), inactives show top-dose activity, negative = inhibition, most hits filed as inhibitors. JMJD2E demethylase, FDH-coupled NADH fluorescence (FDH is formaldehyde dehydrogenase). AID 493212
ME-1 prolif: ME-1 cell growth inhibition; shares compounds with BAZ2B block; ME-1 cell proliferation, ATP luminescence, 48 h; Potency, µM (highest dose often 56.1 µM), without a hit: top-dose activity change, negative = inhibition, actives largely listed as inhibitors; 20% of 140 active
* = called active by the depositor; i = inactive; ? = inconclusive; nt = no result shown; [ ] = dose if it differs, or a comment. Unless noted, calls follow the shape of the dose curve; as a rule, active = well fitted curve in the direction sought with a large enough effect; inconclusive = small, poorly fitted or top-dose-only effect, or another doubt; inactive = no such curve, though single readings can be large; an effect the other way counts as inactive or inconclusive.

SMILES	Sfp inh	JMJD2A Tudor	HP1b binding inh	PLK1 PBD block	BAZ2B block	G9a block	ME-1 prolif	others
Cc1ccc(C)c(NC(=S)N(CCN(C)C)C(C)c2ccccn2)c1 (stereo unspecified)	-4.3%	-6.3%	33.3%	3.2%	nt	-4.4%	-3.7%[25.6 µM]
Cc1sc(NC(=O)CN2CCOCC2)c(C#N)c1C	17.2%	-14.3%	15.9%	-9.2%	-21.8%	21.4%	nt
CCOc1ccc(C(=O)CN2CCN(S(=O)(=O)c3ccc(F)cc3)CC2)cc1	-10.0%	-12.4%	38.8%	-8.9%	-22.7%	?	nt
COc1ccc(NC(=O)CSc2nnc3c(n2)[nH]c2ccc(S(=O)(=O)N(C)C)cc23)c(OC)c1	nt	-32.7%	3.0%	nt	nt	nt	nt
CC(C)=CC[C@@H](O)C1=CC(=O)c2c(O)ccc(O)c2C1=O	50.1µM*	nt	nt	nt	nt	6.31µM*	1.12µM*
Cc1cc(NC(=O)COCc2cc(-c3ccc(F)cc3)on2)ccc1Br	nt	22.4%	62.9%	nt	17.4%	6.5%[59 µM]	nt
CC(=O)NC(c1cc(Cl)c2cccnc2c1O)C(C)C (stereo unspecified)	nt	?	32.1%	nt	79.4µM*	9.1%[12.7 µM]	nt	12-hLO 8HQ R1=2.6µM*;JMJD2E inh=22.9µM*
CCOC(=O)C1CCCCN1Cc1cccc(C(F)(F)F)c1 (stereo unspecified)	-12.4%	?	39.2%	-0.2%	?	?	nt
NNC(=O)COc1cccc2cccnc12	1.5%	-3.8%[11.4 µM]	44.0%	-5.0%	-4.8%	-15.9%[59 µM]	nt
CCCC(=O)NC(c1cccs1)c1cc([N+](=O)[O-])c2cccnc2c1O (stereo unspecified)	2.51µM*	14.1µM*	-6.6%	-16.9%	7.94µM*	?	?
Cc1ccc(C(=O)NC(=S)NNC(=O)c2ccc([N+](=O)[O-])cc2)cc1	14.3%	-27.9%	3.1%	-17.1%	-0.3%	23.6%[0.501 µM]	nt
OC[C@@H]1CN(Cc2ccncc2)C[C@H](n2cnc3c(N4CCCC4)ncnc32)O1	nt	nt	nt	0.4%	nt	nt	nt
NCC(=O)Nc1ccc(Cl)cc1C(=O)c1ccc[nH]1	16.7%	-12.0%	37.8%	1.2%	?	25.1µM*	4.86µM*
CC(=O)NC(c1cc(Cl)c2cccnc2c1O)C1CC1 (stereo unspecified)	nt	?	84.2%	nt	31.6µM*	13.4%[12.7 µM]	nt	12-hLO 8HQ R1=3µM*;JMJD2E inh=18.2µM*
CC(C)CCN(C(=S)Nc1cccc(C(F)(F)F)c1)C(C)c1ccccn1 (stereo unspecified)	-7.2%	11.5%	80.1%	-12.8%	3.9%	1.6%[12.7 µM]	nt
COc1cccc(/C=N/n2c(N)c(S(=O)(=O)c3cccs3)c3nc4ccccc4nc32)c1	3.4%	10.5%	38.2%	-0.7%	-3.7%	8.6%[0.0925 µM]	nt
C=C1N[C@]2(C(=O)COC(C)=O)[C@@H](C[C@H]3[C@@H]4CCC5=CC(=O)C=C[C@]5(C)[C@H]4[C@@H](O)C[C@@]32C)O1	-1.0%	nt	nt	nt	nt	-1.8%[12.7 µM]	nt
CCN(C[C@H]1N[C@@](C)(C(=O)OC)[C@H]2C(=O)N(C)C(=O)[C@@H]12)C(=O)Nc1ccc(OC)cc1	nt	-23.3%	14.2%	-3.3%	nt	nt	nt
CC(c1ccccn1)N(CCN(C)C)C(=S)Nc1cccc(F)c1 (stereo unspecified)	-17.8%	-8.6%	13.8%	-9.8%	?	-9.7%[12.7 µM]	-4.1%[25.6 µM]
CCC(=O)NC(c1cccs1)c1cc(Br)c2cccnc2c1O (stereo unspecified)	nt	nt	nt	nt	70.8µM*	-34.2%[12.7 µM]	nt	12-hLO 8HQ R1=14µM*;JMJD2E inh=20.4µM*
OC[C@@H]1[C@@H](c2ccc(F)cc2)C(c2ccc(F)cc2)=NN1c1ccccc1	5.8%	nt	nt	nt	nt	134.8%	nt
O=C(CSc1ccc(-c2ccccn2)nn1)NCc1ccccc1	-20.5%	?	2.3%	-10.5%	17.8µM*	27.0%	-18.4%
O=C(O)C[C@@H]1C(=O)O[C@@H]2C(COC(=O)c3cc(O)c(O)c(O)c3)O[C@@H](OC(=O)c3cc(O)c(O)c(O)c3)[C@@H](OC(=O)c3cc(O)c(O)c4c3[C@H]1[C@H](O)C(=O)O4)[C@H]2OC(=O)c1cc(O)c(O)c(O)c1 (stereo partly specified)	44.7µM*	nt	nt	nt	0.708µM*	?	?
CCN(CC)Cc1c(O)ccc2c(-c3ccccc3)cc(=O)oc12	-1.6%	-2.0%	40.9%	-0.3%	24.4%	39.5%	nt
CC(Cc1c[nH]c2ccccc12)C(=O)O (stereo unspecified)	4.7%	25.1µM*	?	-10.2%	44.7µM*	10µM*	-10.4%[25.6 µM]
SMILES	Sfp inh	JMJD2A Tudor	HP1b binding inh	PLK1 PBD block	BAZ2B block	G9a block	ME-1 prolif	others
CCC/C=C/c1ccc(CN2C(C(C)C)C(=O)N(Cc3cn(CCC4OCCO4)nn3)CCS2(=O)=O)cc1 (stereo unspecified)	nt	nt	nt	-7.2%	nt	nt	nt
Cc1nc2ccc(NC(=S)N3CCOCC3)cc2nc1C	-17.9%	-15.6%	40.9%	-11.5%	-30.3%	44.7µM*	-13.6%
O=C(CN1C(=O)CC(c2ccco2)Sc2ccccc21)Nc1cccc(C(F)(F)F)c1 (stereo unspecified)	nt	-9.5%	30.7%	nt	-36.9%	-15.2%[59 µM]	nt
Cc1cnc(C(=O)O)c[n+]1[O-]	-23.4%	nt	nt	nt	nt	-47.1%[12.7 µM]	nt
CC(=O)NC(c1cc(F)c2cccnc2c1O)C(C)C (stereo unspecified)	nt	nt	nt	nt	79.4µM*	4.3%[12.7 µM]	nt	12-hLO 8HQ R1=i;JMJD2E inh=20.4µM*
Cc1cccc(NC(=S)NNC(=O)c2ccccc2OC(F)F)c1	-4.9%	-22.9%	7.6%	-17.7%	11.7%	?	nt
CN=c1scc(-c2ccccc2F)n1/N=C/c1ccc(O)c(O)c1O	3.16µM*	31.6µM*	28.2µM*	5.32µM*	7.94µM*	12.6µM*	4.47µM*
Oc1cccc(O)c1O	39.8µM*	nt	nt	nt	nt	3.55µM*	0.7%
CC(=O)NC(C)c1cc(F)c2cccnc2c1O (stereo unspecified)	nt	79.4µM*	36.8%	nt	22.4µM*	?	nt	12-hLO 8HQ R1=i;JMJD2E inh=22.9µM*
CC1(C)N([O-])C2=C(CCCC2)[N+]1=O	-1.9%	-20.3%	-1.1%	-8.9%	?	?	-14.6%[25.6 µM]
Cn1cccc1C(=O)N1CCC2(CC1)CN(c1ccccn1)C2	5.3%	nt	nt	nt	nt	39.0%[12.7 µM]	nt
Cc1cccc(C)c1NC(=S)N(CCN(C)C)C(C)c1ccccn1 (stereo unspecified)	-25.3%	-21.4%	8.6%	1.8%	nt	-15.5%	-11.3%[25.6 µM]
